Screening data as filed in PubChem BioAssay.
BAZ2B block = qHTS Assay for Inhibitors of BAZ2B | hit rate 4.4% among 360,000 | AlphaScreen BAZ2B-H3K14Ac peptide displacement | Bromodomain adjacent to zinc finger domain protein 2B (Homo sapiens), Q9UIF8 | Potency, µM (doses to about 114 µM), for the others: at the highest dose activity change, negative = inhibition, actives largely listed as inhibitors; also: % is scaled to controls: 0 for no effect and ±100 for the full control effect; nearly all actives have a fitted effect of over 60% in size
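Protein-peptide AlphaScreen: BAZ2B 50 nM, b-H3K14Ac 50 nM, 1x PBS pH 7.4 + 0.01% Tween-20. Preincubation 30 min RT; cpd 30 min RT (top 110 uM); beads 20 min RT, light-protected.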
GLS inh = qHTS for Inhibitors of Glutaminase (GLS). Potency, µM (titrated, usually from 45.5 µM), without a hit: at the highest dose activity change, negative = inhibition, most hits filed as inhibitors. Glutaminase kidney isoform, mitochondrial (Homo sapiens), O94925. GLS enzymatic activity, qHTS titration. hit rate 0.21% among 410,000. AID 624170, 2012; also: % is scaled to controls: 0 for no effect and ±100 for the full control effect
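Human kidney-isoform GLS in 45 mM KH2PO4 pH 8.2, 0.02% Tween-20, with compound, started with 1mM L-Glutamine (added stock). Glutamate oxidase/HRP/Amplex red coupled fluorescence read at start and after 30 min at RT.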
L3MBTL1 inh = qHTS Assay for the Inhibitors of L3MBTL1; hit rate 0.66% among 230,000; AlphaScreen L3MBTL1–H3K9me1 peptide binding; Lethal(3)malignant brain tumor-like protein 1 (Homo sapiens), Q9Y468; Potency, µM (doses to about 57.1 µM), inactives show top-dose activity, negative = inhibition, hits mostly inhibitors; also: % is scaled to controls: 0 for no effect and ±100 for the full control effect; nearly all actives have a fitted effect of over 60% in size
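Read-out is AlphaScreen signal from streptavidin donor and nickel chelate acceptor beads (10 ug/mL final each) bridging L3MBTL1 (50 nM) and biotinylated K9-monomethylated H3(1-15) peptide (75 nM), after 30 min compound exposure at room temperature.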
G9a inh = qHTS Assay for Inhibitors of Histone Lysine Methyltransferase G9a; hit rate 8.8% among 350,000; Histone-lysine N-methyltransferase EHMT2 (Homo sapiens), Q96KQ7; G9a H3K9 monomethylation, AlphaScreen, 2 h; Potency, µM (highest dose often 102 µM), without a hit: at the top dose activity, negative = inhibition, most hits filed as inhibitors; also: % is scaled to controls: 0 for no effect and ±100 for the full control effect; nearly all actives have a fitted effect of over 75% in size
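Step 1: enzyme (final 20 nM) with compound, 15 min RT. Step 2: substrate peptide 500 nM and SAM 20 uM, 2 h RT. Step 3: anti-H3K9me1 antibody and AlphaScreen beads, 10 min, then plate read.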
HP1b chromo inh = HTS for Inhibitors of HP1-beta Chromodomain Interactions with Methylated Histone Tails; Chromobox protein homolog 1 (Homo sapiens), P83916; AlphaScreen HP1-beta / biotin-H3K9me3 peptide binding; Potency, µM (doses to about 114 µM), inactives show at the highest dose activity change, negative = inhibition, actives largely listed as inhibitors; hit rate 0.56% among 390,000; also: nearly all actives have a fitted effect of over 70% in size
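Compound inhibition of the preformed complex between 50 nM HP1-beta and 50 nM biotinylated H3K9me3 peptide was read by AlphaScreen. Buffer was PBS pH 7.4 with 0.01% Tween-20. Incubations ran 30 min at room temperature, with 10 ug/mL donor/acceptor beads.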
JMJD2A Tudor = qHTS Assay for Inhibitors of JMJD2A-Tudor Domain | Lysine-specific demethylase 4A (Homo sapiens), O75164 | Potency, µM (highest dose often 114 µM), without a hit: at the top dose activity change, negative = inhibition, actives largely listed as inhibitors | AlphaScreen JMJD2A-Tudor / H3K4me3 peptide binding | hit rate 4.4% among 390,000; also: % is scaled to controls: 0 for no effect and ±100 for the full control effect; nearly all actives have a fitted effect of over 50% in size
Target sequence (O75164 whole entry, looked up, the tested form may be a part): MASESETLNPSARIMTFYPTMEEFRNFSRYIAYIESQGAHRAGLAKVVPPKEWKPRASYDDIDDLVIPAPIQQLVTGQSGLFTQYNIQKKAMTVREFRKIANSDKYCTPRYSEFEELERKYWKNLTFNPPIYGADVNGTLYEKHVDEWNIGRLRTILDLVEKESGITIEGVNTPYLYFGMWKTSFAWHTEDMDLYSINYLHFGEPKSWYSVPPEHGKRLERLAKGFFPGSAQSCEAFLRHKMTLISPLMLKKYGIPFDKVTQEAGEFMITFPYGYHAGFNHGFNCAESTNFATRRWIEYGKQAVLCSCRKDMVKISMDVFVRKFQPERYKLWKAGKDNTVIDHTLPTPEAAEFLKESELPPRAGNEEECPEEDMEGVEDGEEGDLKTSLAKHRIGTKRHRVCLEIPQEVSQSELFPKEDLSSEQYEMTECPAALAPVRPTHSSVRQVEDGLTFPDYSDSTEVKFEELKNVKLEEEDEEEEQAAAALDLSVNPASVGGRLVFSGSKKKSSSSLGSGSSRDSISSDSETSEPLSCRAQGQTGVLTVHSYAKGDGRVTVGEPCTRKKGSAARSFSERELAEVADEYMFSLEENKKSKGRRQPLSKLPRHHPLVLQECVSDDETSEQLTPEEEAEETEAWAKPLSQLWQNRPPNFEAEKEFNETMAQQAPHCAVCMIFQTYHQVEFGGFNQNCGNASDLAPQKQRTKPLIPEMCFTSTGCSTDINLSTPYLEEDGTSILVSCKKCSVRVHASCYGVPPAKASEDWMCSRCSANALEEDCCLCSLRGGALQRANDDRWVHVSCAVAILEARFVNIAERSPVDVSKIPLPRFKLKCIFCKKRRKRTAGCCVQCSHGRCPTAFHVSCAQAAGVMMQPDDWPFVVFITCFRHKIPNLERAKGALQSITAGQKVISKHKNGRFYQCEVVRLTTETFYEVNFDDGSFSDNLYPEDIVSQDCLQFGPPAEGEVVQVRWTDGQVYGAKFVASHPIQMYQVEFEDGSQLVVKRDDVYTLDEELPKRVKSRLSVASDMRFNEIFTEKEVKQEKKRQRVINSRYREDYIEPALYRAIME
* marks the source's active call; other numbers are inactive results; [ ] = dose if it differs, or a comment. Shown are actives, neighbours in structure and some others; about 10% of the full set was active somewhere. Calls follow the shape of the dose curve; as a rule, active = well fitted curve in the direction sought with a large enough effect; inconclusive = small, poorly fitted or top-dose-only effect, or another doubt; inactive = no such curve, though single readings can be large; an effect the other way counts as inactive or inconclusive. Potency is read from the fitted curve at half-maximal effect.

NC(=O)c1ccc(NC(=O)CNc2cc(S(=O)(=O)N3CCOCC3)ccc2N2CCCC2)cc1 was read as GLS inh 21%, HP1b chromo inh 3% and JMJD2A Tudor -30%.
O=C(O)C/C(=C\c1cc2c(cc1Br)OCO2)c1nc2ccccc2s1 was read as BAZ2B block -12%, GLS inh 1%, G9a inh 10µM*, HP1b chromo inh -13% and JMJD2A Tudor -8%.
`Nc1ccc(-c2nc3ccc(N)cc3o2)cc1` gave BAZ2B block -22%, GLS inh -13%, G9a inh -12%, HP1b chromo inh 47% and JMJD2A Tudor -28%.
For COc1ccc(Oc2c(O)c3ccccc3n(C)c2=O)cc1 the results were BAZ2B block -2%, GLS inh 6%, L3MBTL1 inh 3%, G9a inh 45µM*, HP1b chromo inh 8% and JMJD2A Tudor -10%.
`CN1CCC(=O)N(C(CSc2ccc(Br)cc2)Cc2ccccc2)CC1` (stereo not given) gave HP1b chromo inh 2% and JMJD2A Tudor -29%.
O=C(Cc1ccccn1)c1ccc(Cl)cc1 was read as BAZ2B block -7%, GLS inh -1%, L3MBTL1 inh 8%, G9a inh -6%[2.33 µM], HP1b chromo inh 67% and JMJD2A Tudor 11%.
For Nc1c(C(=O)CCC(=O)O)oc2ccc(Cl)cc12 the results were BAZ2B block 5%, GLS inh 12%, G9a inh 56µM*, HP1b chromo inh 19% and JMJD2A Tudor -18%.
`CCC/C=C1/CCCOC(C(=O)NCC2CC2)(C(F)(F)F)C1` (stereo not given) gave HP1b chromo inh 39% and JMJD2A Tudor -8%.
Screening COc1cccc(C(NC(C)=O)c2nc(-c3cccc4cccnc34)cs2)c1 (stereo not given) returned GLS inh 0%.
`Cc1ccc(-c2cc(-c3coc4ccc(Cl)cc4c3=O)c3c(n2)-c2ccccc2OC3)cc1` gave BAZ2B block -20%, GLS inh 9%, G9a inh -6%[59 µM], HP1b chromo inh 24% and JMJD2A Tudor -15%.
`Cc1cc(C)n(-c2nc3ccccc3nc2Nc2cccc(C(F)(F)F)c2)n1` gave BAZ2B block 28%, GLS inh 1%, G9a inh 74%[59 µM], HP1b chromo inh 228% and JMJD2A Tudor 90%.
`CCc1ccccc1-n1nnnc1SCC(=O)Nc1ccc(N2CCN(C)CC2)cc1` gave BAZ2B block inconclusive, GLS inh 45%, G9a inh 50µM*, HP1b chromo inh 50% and JMJD2A Tudor 10%.
COc1cc(/C=N/Nc2ccccc2)ccc1OC(=O)c1cccs1 was read as BAZ2B block 16%, GLS inh 13%, L3MBTL1 inh 20%, G9a inh 28µM*, HP1b chromo inh 23% and JMJD2A Tudor -13%.
Screening Cc1cccc2sc(N(CCCN(C)C)C(=O)c3nc4ccccc4s3)nc12 returned BAZ2B block -6%, GLS inh 8%, L3MBTL1 inh -5%, G9a inh 10µM*, HP1b chromo inh 0% and JMJD2A Tudor -14%.
For CCN1C(=O)C2CCCCN2c2ccc(C(=O)NCCOC)cc21 (stereo not given) the results were BAZ2B block 0%, GLS inh 23%, G9a inh 79µM*, HP1b chromo inh 51% and JMJD2A Tudor 0%.
Screening Cc1ccc(-c2c(C3C4C=CCC(C)C4C(=O)N3Cc3ccccc3)ccc3ccccc23)cc1 (stereo not given) returned HP1b chromo inh 34% and JMJD2A Tudor -25%.
CCOc1ccccc1NC(=O)c1cc2cc3cc(C)ccc3nc2s1 was read as BAZ2B block 2%, GLS inh -6%, G9a inh 9%[59 µM], HP1b chromo inh 8%[57 µM] and JMJD2A Tudor -15%.
C[C@@H](NC(=O)[C@@H]1Cc2ccccc2CN1C(=O)OC(C)(C)C)C(=O)NC1CCCCC1 was read as BAZ2B block 12%, GLS inh -2%, G9a inh 79µM*, HP1b chromo inh 39% and JMJD2A Tudor -2%.
Screening Cc1coc2c1C(=O)C(=O)c1c-2ccc2c1CCCC2(C)C returned BAZ2B block 7.9µM*, GLS inh -4%, L3MBTL1 inh inconclusive, G9a inh 2.2µM*, HP1b chromo inh inconclusive and JMJD2A Tudor 45µM*.
For CCN(CC)c1ccc(S(=O)(=O)N2CCOCC2)cc1NC(=O)CSc1nncs1 the results were BAZ2B block 11%, GLS inh 2%, L3MBTL1 inh -18%, G9a inh 35µM*, HP1b chromo inh 5% and JMJD2A Tudor -3%.
COc1cccc(/C=C/C(=O)c2ccc(C)c([N+](=O)[O-])c2)c1 was read as BAZ2B block -28%, GLS inh -5%, L3MBTL1 inh -8%, G9a inh inconclusive, HP1b chromo inh 1% and JMJD2A Tudor -12%.
`COc1cccc(Cn2c(=O)cnc3cnc(Nc4ccccc4)nc32)c1` gave G9a inh -46%[0.501 µM].
COc1ccc(C)c2sc(N(CCN(C)C)C(=O)c3ccc4ccccc4c3)nc12 was read as BAZ2B block inconclusive, GLS inh 9%, G9a inh 50µM*, HP1b chromo inh -16% and JMJD2A Tudor inconclusive.
CCc1cccc(-n2c(=O)c3cccnc3n2CC(=O)Nc2ccc(F)c(C)c2)c1 was read as BAZ2B block 4%, GLS inh 1%, G9a inh 6%[59 µM], HP1b chromo inh 38% and JMJD2A Tudor 10%.
For Nc1cccc2c1nnn2C1OC(CO)C(O)C(O)C1O (stereo not given) the results were BAZ2B block -16%, L3MBTL1 inh 1% and G9a inh 3%.
